PubChem BioAssay AID999 (SRMLSC, 2007)
Values without a mark were called inactive. Active and inactive are the calls of the source.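 Rule for the calls: active = viability at or below 21.59%, 3 SD under the median of tested compounds; inactive = the rest.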

Assay: growth suppression of PTEN-null HCT116 cells, cell-based, validation, diverse DP compound set (AID 999);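 note: 100% = median luminescence of untreated cell control wells and 0% = no signal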
Details: CellTiter-Glo, 60 h, at 10 µM, active compounds read low

SMILES | viability
C[C@@H]1O[C@@H](OC2CC(O)C3(CO)C4C(CCC3(O)C2)C2(O)CCC(C3=CC(=O)OC3)C2(C)C[C@H]4O)[C@H](O)[C@H](O)[C@H]1O (stereo not given in full) | 106%
N#CC(C#N)=Cc1cc(O)c(O)c([N+](=O)[O-])c1 | 106%
CCCN1CCC[C@@H]2Cc3cn[nH]c3C[C@H]21 | 105%
C[C@]12CC[C@@H](O)C[C@@H]1CC[C@@H]1[C@@H]2CC[C@]2(C)C(=O)CC[C@@H]12 | 98.8%
CC(C)(C)[C@]1(O)C[C@@H]2OC(=O)CC23C(=O)O[C@@H]2OC(=O)[C@H](O)C231 (stereo not given in full) | 93.3%
NCCc1c[nH]c2ccc(O)cc12 | 98.1%
CC1=C2[C@H]3OC(=O)[C@@H](C)[C@@H]3CC[C@@]2(C)C=CC1=O | 95.7%
COC(=O)C(O)C(O)(CCC(C)C)C(=O)OC1C(OC)=CC23CCCN2CCc2cc4c(cc2C13)OCO4 (stereo not given) | 26.2%
CC/C(=C(\c1ccccc1)c1ccc(OCCN(C)C)cc1)c1ccccc1 | 35.9%
C[C@@H]1CC[C@H]2[C@@H](C)C(=O)O[C@@H]3OC4(C)CC[C@@H]1[C@]32OO4 | 71.5%
C=CCN1CC[C@]23c4c5ccc(O)c4O[C@H]2C(=O)CC[C@@]3(O)[C@H]1C5 | 89.3%
CC(C)c1cc2c(c(O)c1O)[C@@]1(C(=O)O)CCCC(C)(C)[C@@H]1CC2 | 97.5%
CNc1ccc2oc(C[C@@H]3OC4(CC[C@@H]3C)O[C@H](C(C)C(=O)c3ccc[nH]3)[C@H](C)C[C@H]4C)nc2c1C(=O)O (stereo not given in full) | 3.3% (active)
Nc1ccncc1 | 100%
CC(=O)O[C@H]1[C@H]2[C@@H](OC(=O)Cc3ccccc3)[C@@H](C)C[C@]2(OC(C)=O)C(=O)/C(C)=C/[C@@H]2[C@H](CC[C@@]13CO3)C2(C)C | 68.9%
C[C@H]1CCC/C=C/C2C[C@H](O)C[C@H]2[C@H](O)/C=C/C(=O)O1 (stereo not given in full) | 58.2%
CCCC[C@H]1C(=O)O[C@H](C)[C@H](NC(=O)c2cccc(NC=O)c2OC)C(=O)O[C@@H](C)[C@@H]1OC(=O)CC(C)C | 93.3%
N#Cc1nn(-c2c(Cl)cc(C(F)(F)F)cc2Cl)c(N)c1S(=O)C(F)(F)F (stereo not given) | 85.6%
CN(C)[C@@H]1C(=O)C(C(N)=O)=C(O)[C@@]2(O)C(=O)C3=C(O)c4c(O)cccc4[C@@](C)(O)C3CC12 (stereo not given in full) | 97.1%
CSC(=S)NCc1c[nH]c2ccccc12 | 91.6%
